G9a block – G9a (human) methyltransferase inhibition; 350,000 compounds, 8.8% hits; AID 504332; Q96KQ7; Potency, µM (titrated, usually from 102 µM), inactives show top-dose activity, negative = inhibition, usual class: inhibitors; G9a H3K9 monomethylation, AlphaScreen, 2 h; also: % is scaled to controls: 0 for no effect and ±100 for the full control effect; nearly all actives have a fitted effect of over 75% in size
Target sequence (Q96KQ7 913-1193 limits assumed): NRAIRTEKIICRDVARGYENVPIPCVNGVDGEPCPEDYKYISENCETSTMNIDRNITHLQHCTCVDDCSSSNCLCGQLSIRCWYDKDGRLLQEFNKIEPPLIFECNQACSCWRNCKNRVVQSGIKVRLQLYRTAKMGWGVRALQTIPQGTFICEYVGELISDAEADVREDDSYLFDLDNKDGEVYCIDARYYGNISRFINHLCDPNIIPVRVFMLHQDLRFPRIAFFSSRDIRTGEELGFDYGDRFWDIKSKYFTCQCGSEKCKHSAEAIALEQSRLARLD
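Using a bead-based AlphaScreen, monomethylated H3K9 product from 2 h room-temperature reactions (G9a 20 nM, peptide 500 nM, SAM 20 uM) was detected with 0.5 ug/mL rabbit anti-H3K9me1 antibody.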
BAZ2B block – blocks human BAZ2B; 360,000 compounds, 4.4% hits; Q9UIF8; Potency, µM (titrated, usually from 114 µM), for inactives: at the top dose activity change, negative = inhibition, actives largely listed as inhibitors; AlphaScreen BAZ2B-H3K14Ac peptide displacement; also: % is scaled to controls: 0 for no effect and ±100 for the full control effect; nearly all actives have a fitted effect of over 60% in size
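BAZ2B (50 nM) with biotin-H3(5-23)K14Ac peptide (50 nM) in PBS pH 7.4, 0.01% Tween-20, preformed 30 min, then compound 30 min at room temperature; top concentration 110uM. AlphaScreen streptavidin donor/nickel chelate acceptor beads (10 ug/mL final), 20 min dark, signal read.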
GLS inh – inhibitors of human glutaminase (GLS); O94925; Potency, µM (top dose mostly 45.5 µM), inactives show at the top dose activity change, negative = inhibition, actives largely listed as inhibitors; GLS enzymatic activity, qHTS titration; 410,000 compounds, 0.21% hits; AID 624170; also: % is scaled to controls: 0 for no effect and ±100 for the full control effect
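Human kidney-isoform GLS in 45 mM KH2PO4 pH 8.2, 0.02% Tween-20, with compound, started with 1mM L-Glutamine (added stock). Glutamate oxidase/HRP/Amplex red coupled fluorescence read at start and after 30 min at RT.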
HP1b binding inh – inhibitors of HP1-beta chromodomain binding to methylated histone tails | P83916 | AlphaScreen HP1-beta / biotin-H3K9me3 peptide binding | Potency, µM (highest dose often 114 µM), for the others: top-dose activity change, negative = inhibition, usual class: inhibitors | 390,000 compounds, 0.56% hits | AID 540317; also: nearly all actives have a fitted effect of over 70% in size
Target sequence (P83916 whole entry, looked up): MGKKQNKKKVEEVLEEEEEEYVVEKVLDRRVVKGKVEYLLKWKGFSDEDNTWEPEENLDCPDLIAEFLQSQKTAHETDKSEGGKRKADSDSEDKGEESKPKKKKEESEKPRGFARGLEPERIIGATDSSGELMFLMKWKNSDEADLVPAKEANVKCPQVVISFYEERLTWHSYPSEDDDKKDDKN
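AlphaScreen: HP1-beta (50 nM) preformed 30 min with biotin-H3(1-18)K9me3 peptide (50 nM) in PBS pH 7.4, 0.01% Tween-20. Compound added for 30 min at RT, then streptavidin donor/nickel chelate acceptor beads (10 ug/mL) for 30 min.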
JMJD2A Tudor inh – blocks the human JMJD2A Tudor domain | O75164 | AlphaScreen JMJD2A-Tudor / H3K4me3 peptide binding | Potency, µM (titrated, usually from 114 µM), for the others: at the top dose activity change, negative = inhibition, actives largely listed as inhibitors | 390,000 compounds, 4.4% hits | AID 504339; also: % is scaled to controls: 0 for no effect and ±100 for the full control effect; nearly all actives have a fitted effect of over 50% in size
* marks the source's active call; other numbers are inactive results; [ ] = another dose, or the depositor's remark. This is a sample that favours compounds with a hit; in the whole collection about 10% have one here. Calls follow the shape of the dose curve; as a rule, active = well fitted curve in the direction sought with a large enough effect; inconclusive = small, poorly fitted or top-dose-only effect, or another doubt; inactive = no such curve, though single readings can be large; an effect the other way counts as inactive or inconclusive. Potency is read from the fitted curve at half-maximal effect.

For O=C(/C=C\C=C/c1ccc2c(c1)OCO2)N1CCCCC1 the results were G9a block 17.7%[21.5 µM].
Screening Nc1nc(CN2CCN(c3ccccc3)CC2)nc(N2CCCc3ccccc32)n1 returned G9a block 50.1µM*, BAZ2B block inconclusive, GLS inh 12.9%, HP1b binding inh -6.2% and JMJD2A Tudor inh 50.1µM*.
For Cc1ccc(NS(=O)(=O)c2c(C)noc2C)cc1 the results were G9a block 44.9%, BAZ2B block 7.8%, GLS inh -0.4%, HP1b binding inh 18.4% and JMJD2A Tudor inh 0.0%.
CC(=S)/C=C1\Sc2ccccc2N1C was read as G9a block inconclusive, BAZ2B block 50.1µM*, GLS inh 15.2%, HP1b binding inh inconclusive and JMJD2A Tudor inh inconclusive.
`CC1CCCCC12NC(=O)N(CC(=O)NCCc1ccccc1)C2=O` (stereo unspecified) gave GLS inh -8.1%, HP1b binding inh 14.1%[57 µM] and JMJD2A Tudor inh -14.5%.
Screening COCCN1C(=O)C(=O)/C(=C(/O)c2cccc(OC)c2)C1c1ccco1 (stereo unspecified) returned BAZ2B block 79.4µM*, GLS inh -19.1%, HP1b binding inh 4.2% and JMJD2A Tudor inh inconclusive.
Screening CCOc1ccc(OCC)c(NS(=O)(=O)c2cc(Br)cc3c2N(C(C)=O)C(C)C3)c1 (stereo unspecified) returned G9a block -43.5%[59 µM], BAZ2B block -21.7%, GLS inh -1.9%, HP1b binding inh -8.1% and JMJD2A Tudor inh -34.8%.
For CCCCNC(=O)c1sc(=S)n2c1[nH]c(=O)c1ccccc12 the results were G9a block inconclusive, BAZ2B block 50.1µM*, GLS inh inconclusive, HP1b binding inh -32.3% and JMJD2A Tudor inh 79.4µM*.
Screening COc1cc(C(CCN2CCOCC2)c2c(OC)cc(OC)c3c2OC(=O)CC3c2ccc(N(C)C)cc2)cc(OC)c1OC (stereo unspecified) returned G9a block -9.4%[12.7 µM], BAZ2B block 14.1µM*, GLS inh 26.1%, HP1b binding inh inconclusive and JMJD2A Tudor inh 28.2µM*.
Screening O=[N+]([O-])c1cc(/C=N/O)ccc1Oc1cccc(Cl)c1 returned G9a block -7.8%[59 µM], BAZ2B block inconclusive, GLS inh 0.0%, HP1b binding inh -3.3% and JMJD2A Tudor inh inconclusive.
For CCCCN(C)CC(O)Cn1cc(/C=C/C(=O)c2ccc(Br)cc2)c2ccccc21 (stereo unspecified) the results were G9a block -2.2%[59 µM], BAZ2B block inconclusive, GLS inh 4.2%, HP1b binding inh -15.2% and JMJD2A Tudor inh 70.8µM*.
Cc1ccc(C(=O)NNC(=O)c2csc(N3CCOCC3)n2)o1 was read as G9a block -3.4%[0.501 µM], BAZ2B block inconclusive, GLS inh 20.7%, HP1b binding inh 28.8% and JMJD2A Tudor inh inconclusive.
Screening CC1=C/C(=C(/c2ccc(O)c(C)c2)c2ccccc2S(=O)(=O)O)C=CC1=O returned G9a block -15.2%[12.7 µM], BAZ2B block 50.1µM*, GLS inh 25.5%, HP1b binding inh inconclusive and JMJD2A Tudor inh -19.9%.
C=COCCNC(=S)Nc1cccc(Cl)c1 was read as G9a block 6.4%, BAZ2B block -10.6%, GLS inh -0.1%, HP1b binding inh 26.3% and JMJD2A Tudor inh -6.9%.
For COC(=O)[C@H]1Cc2c([nH]c3ccccc23)[C@H](c2ccccc2)N1 the results were G9a block 20.5%, BAZ2B block -16.2%, GLS inh 12.5%, HP1b binding inh 12.5% and JMJD2A Tudor inh -11.0%.
Screening CC(C)(C)c1ccc(-c2csc(NNC3=NCCCCC3)n2)cc1 returned G9a block 12.6µM*, BAZ2B block inconclusive, GLS inh 14.4%, HP1b binding inh inconclusive and JMJD2A Tudor inh inconclusive.
`O=C(NC(=S)NNC(=O)c1cnccn1)c1ccc(Cl)cc1` gave G9a block 50.1µM*, BAZ2B block 3.16µM*, GLS inh 3.0%, HP1b binding inh 14.5% and JMJD2A Tudor inh 22.4µM*.
For C=CCCC(=O)Nc1nc(C)c(-c2csc(Nc3cc(OC)ccc3OC)n2)s1 the results were G9a block 10µM*, BAZ2B block 50.1µM*, GLS inh 12.0%, HP1b binding inh inconclusive and JMJD2A Tudor inh 35.5µM*.
CCn1c(-c2nn(-c3ccc(C)cc3)ccc2=O)n[nH]c1=S was read as G9a block inconclusive, BAZ2B block -38.0%, GLS inh 5.2%, HP1b binding inh 30.0% and JMJD2A Tudor inh 7.94µM*.
`CSc1nnc(-c2sc3cc(C(F)(F)F)cnc3c2-c2ccccn2)n1C` gave G9a block 2.9%[59 µM], BAZ2B block 11.2%, GLS inh -1.3%, HP1b binding inh 34.6% and JMJD2A Tudor inh -17.3%[57.1 µM].
Screening CC(C)c1ccc(OCC(=O)NNC(=S)NC(=O)C2CC2)cc1 returned G9a block -6.2%[12.7 µM], BAZ2B block -0.7%, GLS inh 39.6%, HP1b binding inh 2.8% and JMJD2A Tudor inh -25.2%.
Screening Cc1cccc(N2CCN(C(=O)C3CCN(c4ncnc5c4nc4n5CCCCC4)CC3)CC2C)c1 (stereo unspecified) returned G9a block -32.0%, BAZ2B block 35.5µM*, GLS inh 43.0%, HP1b binding inh 7.1% and JMJD2A Tudor inh -30.3%.
O=C(COc1ccc(F)cc1)Nc1cc(Cl)ccc1-n1cncn1 was read as G9a block 56.2µM*, BAZ2B block 8.8%, GLS inh -10.2%, HP1b binding inh 12.0% and JMJD2A Tudor inh -11.0%.
`CC(C)c1ccc(NC(=O)Cn2cc(S(=O)(=O)Cc3cccc(Cl)c3)c3ccccc32)cc1` gave G9a block -0.8%[59 µM], BAZ2B block -12.8%, GLS inh -13.6%, HP1b binding inh -15.3% and JMJD2A Tudor inh -13.5%.
For CC(OC(=O)c1cccc(-n2cnnn2)c1)C(=O)Nc1cccc(Cl)c1 (stereo unspecified) the results were G9a block inconclusive, BAZ2B block 0.7%, GLS inh 6.8%, HP1b binding inh 18.9% and JMJD2A Tudor inh -9.5%.
CSc1oc(-c2ccco2)nc1S(=O)(=O)c1ccccc1 was read as G9a block 31.6µM*, BAZ2B block -4.7%, GLS inh -6.9%, HP1b binding inh 16.5% and JMJD2A Tudor inh -29.6%.
`COc1ccc(Cl)cc1NC(=O)c1c(NCc2ccc(C)o2)sc2c1CCCC2` gave G9a block inconclusive, BAZ2B block inconclusive, GLS inh -22.6%, HP1b binding inh -3.0% and JMJD2A Tudor inh inconclusive.
`CCN(CC)CCCC(C)Nc1cc(/C=C/c2ccccc2Cl)nc2cc(Cl)ccc12` (stereo unspecified) gave G9a block -15.6%[12.7 µM] and GLS inh 6.0%.
For CCN=c1scc(-c2ccco2)n1/N=C/c1ccc(O)cc1 the results were G9a block 35.5µM*, BAZ2B block 50.1µM*, GLS inh 11.3%, HP1b binding inh inconclusive and JMJD2A Tudor inh 56.2µM*.
For O=C1c2c(O)cc(O)cc2O[C@@]12c1c(cc(O)c3c1O[C@H](c1ccc(O)cc1)[C@@H](O)C3)O[C@@H]2c1ccc(O)cc1 the results were G9a block 50.1µM*, BAZ2B block inconclusive, GLS inh -4.1%, HP1b binding inh 16.2% and JMJD2A Tudor inh -32.4%.
